# PubChem BioAssay (NCI)
# Compounds without any hit were thinned out: in the full panel of roughly 79,000, 15% have a hit. Unmarked numbers belong to inactive results. The source made the active and inactive calls. Rule as the data show it: active = growth inhibition above about 70%; inactive = the rest.
# Experiment: NCI Yeast Anticancer Drug Screen. Data for the mlh1 rad18 strain (AID 175)
# Details: S. cerevisiae mlh1 rad18 strain growth inhibition; at 5.0 µM (retest, dose inferred, filed as 0.5); hits give high values
# Outline: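 Steps: expose repair-defective yeast to compound; measure growth; express inhibition against vehicle-treated controls.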
row,Structure (SMILES),growth inhibition
1,CCCCCCCCCCCCCCCC1=NCCN1C,16%
2,C=CCNC(=O)c1ccccc1C(=O)O,3%
3,O=C(Nc1ccc(Cl)cc1Cl)OC(Cn1cncn1)c1ccc(Cl)cc1Cl (configuration not stated),77% (active)
4,CC1=C(C)CC2C(=O)C(C(O)CC(C)C)=CC(=O)C2C1 (configuration not stated),-9%
5,BrCc1ccccc1C[P+](c1ccccc1)(c1ccccc1)c1ccccc1,69%
6,Cc1cn(C(C#N)=C(C#N)C#N)c2ccccc12,1%
7,O=C1OCCCOC(=O)c2cc(ccc2O)OCC#CC#CCOc2ccc(O)c1c2,0%
8,O=[N+]([O-])c1cc2ccc(O)cc2c2ccccc12,-7%
9,COc1cc2c(oc(=O)c3cc(C)cc(OC)c32)c2c(C3OC(C)C(O)C(C)(O)C3O)ccc(O)c12 (configuration not stated),90% (active)
10,Oc1c(Cl)cc(Cl)c(Cc2c(Cl)cc(Cl)c(O)c2Cl)c1Cl,99% (active)
11,N#CI1OC(C(F)(F)F)(C(F)(F)F)c2ccccc21,87% (active)
12,c1ccc2c(c1)[nH]c1c[n+]3c(c[n+]12)[nH]c1ccccc13,4%
13,CC1Cc2cc(O)c(O)cc2-c2cc(O)c(O)cc2CC1C (configuration not stated),-8%
14,COc1ccc(C2c3cc4c(cc3OC(C)(O)C2C)OCO4)cc1 (configuration not stated),-2%
15,Cc1ccc(C2(O)CC(c3ccc([N+](=O)[O-])o3)=NN2C(=O)COc2ccc(Cl)cc2)cc1 (configuration not stated),43%
16,CCO[Si](CC)(OCC)OCC,-2%
17,C/C=C(/CCC1NCCC2c3ccccc3NC12)[Si](C)(C)C (configuration not stated),-4%
